In PubChem BioAssay (NCATS):
Results filed as inconclusive are left out. Unmarked numbers belong to inactive results. Active and inactive are the calls of the source. Calls follow the shape of the dose curve; as a rule, active = well fitted curve in the direction sought with a large enough effect; inconclusive = small, poorly fitted or top-dose-only effect, or another doubt; inactive = no such curve, though single readings can be large; an effect the other way counts as inactive or inconclusive.

Columns and labels:
[1] = qHTS of pediatric cancer cell lines to identify multiple opportunities for drug repurposing: Primary screen for SK-N-SH cells (AID 1347098); also: nearly all actives have a fitted effect of over 65% in size
How it was run: (§1)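 Cells (500-1,000/well) rested 5 h, then received compounds for 48 h; metabolically active cells were measured by CellTiter-Glo luminescence. Final concentrations spanned up to 46 µM (MIPE, 11-point) or 0.59 nM-46 µM (NPC, 8-point) in primary screens, 11-point in follow-ups.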

[2] = qHTS of pediatric cancer cell lines to identify multiple opportunities for drug repurposing: Primary screen for NB1643 cells (AID 1347099); also: nearly all actives have a fitted effect of over 50% in size
How it was run: (§2)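 Plated cells (500-1,000 per well, growth media) were allowed to settle for 5 hours, treated with compound dilutions for 48 hours, then lysed with CellTiter-Glo for 15 min at room temperature before luminescence reading.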

[3] = qHTS of pediatric cancer cell lines to identify multiple opportunities for drug repurposing: Primary screen for LAN-5 cells (AID 1347100)
How it was run: (§3)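 Cells (500-1,000/well) in growth media were settled 5 h at 37 degrees C, then given compounds for 48 h. Viability was read as CellTiter-Glo luminescence. Primary runs used MIPE at 11 points (0.78 nM-46 µM) and NPC at 8 points (0.59 nM-46 µM); follow-ups used 11 points.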

[4] = qHTS of pediatric cancer cell lines to identify multiple opportunities for drug repurposing: Primary screen for BT-12 cells (AID 1347101); also: nearly all actives have a fitted effect of over 25% in size
How it was run: as §1

[5] = qHTS of pediatric cancer cell lines to identify multiple opportunities for drug repurposing: Primary screen for Rh18 cells (AID 1347102); also: nearly all actives have a fitted effect of over 65% in size
How it was run: as §3

[6] = qHTS of pediatric cancer cell lines to identify multiple opportunities for drug repurposing: Primary screen for OHS-50 cells (AID 1347103); also: nearly all actives have a fitted effect of over 40% in size
How it was run: as §1

[7] = qHTS of pediatric cancer cell lines to identify multiple opportunities for drug repurposing: Primary screen for RD cells (AID 1347104); also: nearly all actives have a fitted effect of over 55% in size
How it was run: as §2

[8] = qHTS of pediatric cancer cell lines to identify multiple opportunities for drug repurposing: Primary screen for MG 63 (6-TG R) cells (AID 1347105); also: nearly all actives have a fitted effect of over 50% in size
How it was run: as §2

[9] = qHTS of pediatric cancer cell lines to identify multiple opportunities for drug repurposing: Primary screen for control Hh wild type fibroblast cells (AID 1347106); also: nearly all actives have a fitted effect of over 55% in size
How it was run: as §3

[10] = qHTS of pediatric cancer cell lines to identify multiple opportunities for drug repurposing: Primary screen for Rh30 cells (AID 1347107); also: nearly all actives have a fitted effect of over 75% in size
How it was run: as §3

[11] = qHTS of pediatric cancer cell lines to identify multiple opportunities for drug repurposing: Primary screen for Rh41 cells (AID 1347108); also: nearly all actives have a fitted effect of over 70% in size
How it was run: as §2

[12] = qHTS of pediatric cancer cell lines to identify multiple opportunities for drug repurposing: Confirmatory screen for NB1643 cells (AID 1347109); also: nearly all actives have a fitted effect of over 45% in size
How it was run: as §3

[13] = qHTS of pediatric cancer cell lines to identify multiple opportunities for drug repurposing: Confirmatory screen for A673 cells (AID 1347110);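 also: cells exposed to compound for 48 h before the viability read; nearly all actives have a fitted effect of over 65% in size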
How it was run: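 Forty-eight-hour viability assay. Follow-up compounds ran at 11-point dilutions; positive control bortezomib at 2.3 uM final, neutral control DMSO.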

[14] = qHTS of pediatric cancer cell lines to identify multiple opportunities for drug repurposing: Confirmatory screen for SK-N-MC cells (AID 1347111);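 also: cells exposed to compound for 48 h before the readout; nearly all actives have a fitted effect of over 70% in size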
How it was run: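 Metabolically active cells were quantified by ATP-dependent luminescence (CellTiter-Glo, 15 min at room temperature) following 48 h treatment. Cells had been plated at 500-1,000 per well and settled for 5 h beforehand.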

[15] = qHTS of pediatric cancer cell lines to identify multiple opportunities for drug repurposing: Confirmatory screen for LAN-5 cells (AID 1347113); also: nearly all actives have a fitted effect of over 65% in size
How it was run: as §3

[16] = qHTS of pediatric cancer cell lines to identify multiple opportunities for drug repurposing: Confirmatory screen for BT-37 cells (AID 1347117); also: nearly all actives have a fitted effect of over 55% in size
How it was run: as §3

[17] = qHTS of pediatric cancer cell lines to identify multiple opportunities for drug repurposing: Confirmatory screen for BT-12 cells (AID 1347112); also: nearly all actives have a fitted effect of over 55% in size
How it was run: as §3

[18] = qHTS of pediatric cancer cell lines to identify multiple opportunities for drug repurposing: Confirmatory screen for SJ-GBM2 cells (AID 1347116); also: nearly all actives have a fitted effect of over 60% in size
How it was run: (§4)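 Viability measured as metabolically active cells via CellTiter-Glo luminescence following 48 hours of compound exposure, 11-point dilutions in confirmatory testing. 500-1,000 cells/well plated 5 hours before dosing; controls were DMSO and 2.3 µM bortezomib.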

[19] = qHTS of pediatric cancer cell lines to identify multiple opportunities for drug repurposing: Confirmatory screen for NB-EBc1 cells (AID 1347115);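 also: cells exposed to compound for 48 h before the viability read; nearly all actives have a fitted effect of over 45% in size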
How it was run: as §3

[20] = qHTS of pediatric cancer cell lines to identify multiple opportunities for drug repurposing: Confirmatory screen for DAOY cells (AID 1347114); also: nearly all actives have a fitted effect of over 65% in size
How it was run: as §4
Potency is read from the fitted curve at half-maximal effect.

Row | SMILES | Potency [1] | Potency [2] | Potency [3] | Potency [4] | Potency [5] | Potency [6] | Potency [7] | Potency [8] | Potency [9] | Potency [10] | Potency [11] | Potency [12] | Potency [13] | Potency [14] | Potency [15] | Potency [16] | Potency [17] | Potency [18] | Potency [19] | Potency [20]
1 | CN1CCN(c2cc(C(=O)Nc3ccc4c(c3)-c3c(c(C(N)=O)nn3-c3ccc(F)cc3)CC4)c(Cl)cn2)CC1 | 7.64 µM (active) | 1.18 µM (active) | 16.6 µM (active) | 30.6 µM (active) | 20.9 µM (active) | 24.3 µM (active) | 16.6 µM (active) | 23.5 µM (active) | 20.9 µM (active) | 16.6 µM (active) | 20.9 µM (active) | 23.3 µM (active) | 14.7 µM (active) | 20.8 µM (active) | 16.5 µM (active) | 20.8 µM (active) |  |  |  | 
2 | O=C(NCCCNc1nc(Nc2cccc(NC(=O)N3CCCC3)c2)ncc1I)c1cccs1 | 17.1 µM (active) | 11.8 µM (active) | 0.833 µM (active) | 24.3 µM (active) | 14.8 µM (active) | 24.3 µM (active) | 16.6 µM (active) | 3.72 µM (active) |  |  | 18.7 µM (active) |  |  |  |  |  |  |  |  | 
3 | Cc1cc(Nc2ncnc3ccc(-c4ccc(CNCCS(C)(=O)=O)o4)cc23)ccc1Oc1ccn2ncnc2c1 | 21.5 µM (active) | 16.6 µM (active) | 14.8 µM (active) | 6.85 µM (active) | 20.9 µM (active) | 1.22 µM (active) | 16.6 µM (active) | 18.7 µM (active) | inactive |  | 11.8 µM (active) |  |  | 20.8 µM (active) | 20.8 µM (active) | 16.5 µM (active) | inactive | 0.0657 µM (active) |  | 
4 | CN1CCN(c2ccc3nc(-c4c(N)c5c(F)cccc5[nH]c4=O)[nH]c3c2)CC1 | 15.2 µM (active) | 16.6 µM (active) | 4.69 µM (active) | 17.2 µM (active) | 20.9 µM (active) | 1.72 µM (active) |  |  |  |  |  |  |  |  |  |  |  |  |  | 
5 | O=C(CCCCCCC(=O)Nc1ccc([C@H]2O[C@@H](CSc3nc(-c4ccccc4)c(-c4ccccc4)o3)C[C@@H](c3ccc(CO)cc3)O2)cc1)NO | 27.1 µM (active) | 7.43 µM (active) | 8.33 µM (active) | 21.7 µM (active) | 10.5 µM (active) | 15.3 µM (active) | 16.6 µM (active) | 14.8 µM (active) |  | 14.8 µM (active) | 9.35 µM (active) |  |  |  |  |  |  |  |  | 
6 | COc1ccc(OC)c(-c2nnc3ccc(-c4ccc(OC)c(O[C@@H]5CCOC5)c4)nn23)c1 | 30.4 µM (active) | 18.7 µM (active) | 26.4 µM (active) | 9.68 µM (active) | 13.2 µM (active) | 17.2 µM (active) | 16.6 µM (active) |  |  |  | 20.9 µM (active) | 5.22 µM (active) | 10.4 µM (active) | 4.65 µM (active) |  | 7.37 µM (active) | inactive |  |  | 
7 | COCCOc1ccc2c(c1)ncn2-c1ccc2cccc(N3CCC(N)CC3)c2n1 | 21.5 µM (active) | 23.5 µM (active) | 9.35 µM (active) | 27.3 µM (active) | 26.4 µM (active) | 19.3 µM (active) | 29.6 µM (active) | 29.6 µM (active) |  |  | 23.5 µM (active) |  |  |  |  |  |  |  |  | 
8 | CCS(=O)(=O)c1cccc(-c2cc(C(=O)NC3CCN(C)CC3)c(C)c3[nH]c4ncc(C)cc4c23)c1 | 6.81 µM (active) | 0.526 µM (active) | 0.118 µM (active) | 6.11 µM (active) | 1.18 µM (active) | 0.769 µM (active) | 2.64 µM (active) | 14.8 µM (active) |  |  | 1.32 µM (active) | 0.414 µM (active) | 0.928 µM (active) | 0.117 µM (active) | 1.17 µM (active) | 1.85 µM (active) | 4.65 µM (active) | 5.22 µM (active) | 16.5 µM (active) | 
9 | Nc1ccccc1NC(=O)c1ccc(CNC(=O)OCc2cccnc2)cc1 | 17.1 µM (active) | 1.87 µM (active) | 0.833 µM (active) | 7.69 µM (active) | 2.96 µM (active) | 0.863 µM (active) | 5.26 µM (active) | 4.69 µM (active) | 20.9 µM (active) | 18.7 µM (active) | 3.72 µM (active) | 2.14 µM (active) | 13.5 µM (active) | 0.302 µM (active) | 2.69 µM (active) | 3.02 µM (active) |  | 13.5 µM (active) | 30.2 µM (active) | 1.91 µM (active)
10 | O=C(CCCCCCNC(=O)c1cnc(N(c2ccccc2)c2ccccc2)nc1)NO | 10.8 µM (active) | 3.72 µM (active) | 4.69 µM (active) | 17.2 µM (active) | 5.9 µM (active) | 6.85 µM (active) | 13.2 µM (active) |  | inactive | 14.8 µM (active) | 9.35 µM (active) |  |  |  |  |  |  |  |  | 
11 | C=CC(=O)Nc1cc2c(Nc3ccc(F)c(Cl)c3)ncnc2cc1C#CC(C)(C)N1CCN(C)CC1 | 3.83 µM (active) | 0.526 µM (active) | 2.96 µM (active) | 21.7 µM (active) | 4.69 µM (active) | 3.85 µM (active) | 5.9 µM (active) |  | inactive | 11.8 µM (active) | 9.35 µM (active) | 5.37 µM (active) | 4.27 µM (active) | 1.91 µM (active) | 5.37 µM (active) | 3.02 µM (active) | 17 µM (active) | 6.03 µM (active) | 15.1 µM (active) | 4.79 µM (active)
